Assay outcomes from PubChem BioAssay.
An excerpt weighted towards active compounds, which were near 2.8% of everything screened.
ATXN viability – viability counter-screen for ATXN expression inhibitors | AID 651635 | Potency, µM (top dose mostly 56.7 µM), usual class: cytotoxic | S2 cells (HEK-293 line with an ATXN2-luciferase reporter) viability, CellTiter-Fluor protease fluorescence, 24 h | hit rate 0.49% among 400,000; further: potency means the concentration at half of the fitted maximal effect; nearly all actives have a fitted effect of over 40% in size
CtBP-E1A inh – CtBP/E1A binding inhibition; hit rate 0.49% among 340,000; activity change, % (test concentration not listed); AlphaScreen GST-E1A/His-CtBP binding, 1536-well; stronger effect = lower value; AID 651724; in the data active means activity change below about -65%; inconclusive means mostly about -30% to -63%; further: on the % scale 0 is the no-effect control and ±100 the full control effect
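In 5 uL wells, 23 nL compound meets equimolar GST-E1A and His-CtBP (5X stock 125 nM each) for 2 h, 37 °C. Beads (5X, 50 ug/mL) then 1 h, 37 °C, dark.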
Six1-Eya2 inh – Six1/Eya2 interaction inhibition; AlphaScreen GST-Six1/His-Eya2 binding, biochemical; stronger effect = lower value; hit rate 0.56% among 360,000; activity change, % (no concentration beside the values); in the data active means activity change below about -65%; inconclusive means mostly about -30% to -63%; further: on the % scale 0 is the no-effect control and ±100 the full control effect
Target sequence (O00167 whole entry, looked up): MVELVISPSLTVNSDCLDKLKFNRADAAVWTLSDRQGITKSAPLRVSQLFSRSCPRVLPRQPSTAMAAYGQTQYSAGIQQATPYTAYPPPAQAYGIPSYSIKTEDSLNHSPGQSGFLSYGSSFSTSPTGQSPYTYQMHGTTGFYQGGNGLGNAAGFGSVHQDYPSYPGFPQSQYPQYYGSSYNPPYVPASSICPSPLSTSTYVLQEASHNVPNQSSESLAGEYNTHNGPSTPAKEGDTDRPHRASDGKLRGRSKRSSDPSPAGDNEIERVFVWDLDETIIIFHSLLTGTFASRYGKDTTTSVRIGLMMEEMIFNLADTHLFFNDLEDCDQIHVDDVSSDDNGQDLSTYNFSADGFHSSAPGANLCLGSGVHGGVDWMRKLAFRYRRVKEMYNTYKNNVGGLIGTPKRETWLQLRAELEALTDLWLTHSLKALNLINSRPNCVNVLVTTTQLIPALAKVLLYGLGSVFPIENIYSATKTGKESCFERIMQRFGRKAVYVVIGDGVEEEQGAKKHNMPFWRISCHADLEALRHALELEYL
Target sequence (Q15475 whole entry, looked up): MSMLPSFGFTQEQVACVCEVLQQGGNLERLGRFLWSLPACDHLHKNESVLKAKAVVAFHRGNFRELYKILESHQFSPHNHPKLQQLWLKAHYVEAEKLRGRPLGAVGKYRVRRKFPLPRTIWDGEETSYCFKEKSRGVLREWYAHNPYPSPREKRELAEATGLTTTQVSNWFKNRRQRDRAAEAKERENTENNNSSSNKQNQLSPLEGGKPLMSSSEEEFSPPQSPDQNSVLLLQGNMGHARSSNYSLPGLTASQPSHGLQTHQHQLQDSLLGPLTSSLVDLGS
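AlphaScreen luminescence read after one hour at 37 °C in darkness. Pin-transferred compounds met GST-Six1 and His-Eya2 protein (5X stock 250 nM/500 nM) plus glutathione donor and Ni-chelate acceptor beads (5X, 50 ug/mL).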
ATXN2 expr inh – reduces ATXN2 reporter expression in HEK-293 cells; HEK-293 ATXN2-luciferase reporter, luminescence, 24 h; Potency, µM (doses to about 57 µM), inactives show at the top dose activity change, negative = inhibition, actives largely listed as inhibitors; hit rate 0.72% among 360,000; further: potency means the concentration at half of the fitted maximal effect; on the % scale 0 is the no-effect control and ±100 the full control effect; nearly all actives have a fitted effect of over 55% in size
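ATXN2-luciferase reporter cells (luciferase flanked by upstream and downstream ATXN2 gene portions) were treated 24 h at 37 °C with compounds at up to 57 uM. SteadyGlo luminescence gave expression; GF-AFC fluorescence gave viability.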
HepG2 tox – kills HepG2 cells in TGF-b inhibitor counter-screen; HepG2 CAGA-GFP viability, ATP luminescence, 18 h; Potency, µM (doses to about 46.1 µM), inactives show at the highest dose activity change, negative = cytotoxicity, hits mostly cytotoxic; hit rate 0.76% among 410,000; AID 588856; further: potency means the concentration at half of the fitted maximal effect
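CellTiter-Glo luminescence gave cytotoxicity after 18 hours at 37 degrees C. The cells were HepG2 CAGA-GFP in 1% FBS DMEM, stimulated with 500 pg/mL TGF-beta after compound addition. %Activity was normalised to no-cell wells (complete cell-killing) and DMSO (no toxicity), and curves were fitted and classified.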
TGFb SMAD3 inh – blocks TGF-b signaling. HepG2 CAGA-GFP TGF-b/SMAD3 reporter, GFP fluorescence, 18 h; TGF-beta stimulated, 500 pg/mL final. Potency, µM (titrated, usually from 46.1 µM), for inactives: at the top dose activity, negative = inhibition, hits mostly inhibitors. hit rate 1.2% among 410,000. AID 588855; further: potency means the concentration at half of the fitted maximal effect; on the % scale 0 is the no-effect control and ±100 the full control effect; nearly all actives have a fitted effect of over 65% in size
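Inhibition was scored as loss of TGF-beta-induced (500 pg/mL final, 18 hours, 37 degrees C) GFP in HEPG2 cells carrying a CAGA-GFP reporter, in DMEM with 1% FBS. Well GFP was summed per cell; Activity was normalised to unstimulated and stimulated DMSO wells, then concentration-response fitting.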
Starred values were filed as active, the others as inactive; i = inactive; ? = inconclusive; · = not tested or not shown; [ ] = another dose, or the depositor's remark. Unless noted, the call rests on the fitted dose curve; in most records, active means well fitted curve in the direction sought with a large enough effect; inconclusive means small, poorly fitted or top-dose-only effect, or another doubt; inactive means no such curve, though single readings can be large; an effect the other way counts as inactive or inconclusive.

SMILES | ATXN viability | CtBP-E1A inh | Six1-Eya2 inh | ATXN2 expr inh | HepG2 tox | TGFb SMAD3 inh
CC(C)(C)n1ncc2c(=O)n(Cc3cccc(F)c3)cnc21 | · | · | · | · | 4% | -17%
COc1ccc(CCn2c(=N)c(C(=O)NCc3ccco3)cc3c(=O)n4ccccc4nc32)cc1 | ? | -83* | -75* | -38% | -5% | -25%
O=C(NNC1=C(C(=O)C(F)(F)F)CCC1)c1ccc(Br)cc1 | ? | 26 | -4 | ? | 10µM* | 16µM*
Cc1[nH]nc2ccc(-c3cncc(OC[C@@H](N)Cc4ccccc4)c3)cc12 | · | · | · | 3.1µM* | · | ·
Cc1cccc(-c2ccc3[nH]c4c(c3c2)CCN2C[C@@H]([C@H](C)O)[C@@H](N(C)C(=O)Nc3ccc(F)cc3)C[C@@H]42)c1 | · | -17 | -18 | ? | -116% | ?
NC(N)=N/N=C/c1cc([N+](=O)[O-])ccc1O | ? | -29 | -20 | -9% | -1% | -2%
Cc1ccc(C(=O)NCCN2C3=NC[C@H](C)N3C[C@H]2Cc2ccc(O)cc2)cc1Br | i | -4 | -4 | ? | 1% | 2%
CC(C)(C)c1ccc(/C=N/Nc2nncn2N)cc1 | i | -18 | -12 | -5% | 3.5µM* | -10%
COc1cc(C)ccc1OCCn1c(-c2ccc(Cl)cc2)nc2ccccc2c1=O | · | · | · | · | -12% | -1%
CN(C)CCCNC(=O)/C(=C\c1ccc(-c2ccc(Br)cc2)o1)NC(=O)c1ccccc1 | i | 1 | 2 | ? | 11µM* | ?
Cc1nnc(N2CCC(C(=O)NCCc3ccccc3Cl)CC2)c2nn(-c3ccccc3)c(C)c12 | ? | · | · | -36% | -54% | ?
OC1(c2ccc(Cl)c(C(F)(F)F)c2)CCN(CCCC(c2ccc(F)cc2)c2ccc(F)cc2)CC1 | 18µM* | · | · | 16µM* | · | ·
CCc1cccc(-n2c(=O)c3cccnc3n2CC(=O)Nc2ccc(OC)c(Cl)c2)c1 | · | · | · | · | -4% | -15%
CC1=C/C(=N\Nc2ccccc2[N+](=O)[O-])CC(C)(C)C1 | i | -68* | -69* | -1% | -11% | -23%
CC(=O)N1CCc2c(sc(NC(=O)C3CC3)c2-c2nc3ccccc3s2)C1 | ? | ? | ? | 32µM* | -8% | ?
COc1ccc(N=C2C(=Nc3ccc(OC)cc3)N(c3ccc(OC)cc3)C(=S)N2c2ccccc2)cc1 | ? | 10 | -25 | 30% | -11% | -19%
O=C(N/N=C/c1cccc2cccnc12)c1ccccc1O | 3.5µM* | · | -92* | · | -16% | ?
O=C1/C(=C/c2ccc(C(=O)O)cc2)CCC/C1=C\c1ccc(C(=O)O)cc1 | ? | 3 | -67* | -2% | 6% | -5%
CCCc1ccc(S(=O)(=O)N2CCC(Oc3ccc(-n4cnnn4)cc3)CC2)cc1 | i | · | · | 8% | 0% | -12%
Cc1c(C)c2c(OCC(=O)N3CCC[C@H]3C(=O)O)cc3c(c2oc1=O)CCC(C)(C)O3 | i | ? | -85* | 2% | -19% | -13%
CCN(CC)CCNC(=O)c1ccc2nc(-c3ccccc3)c(-c3ccc(CN4CCC(n5c(=O)[nH]c6ccccc65)CC4)cc3)nc2c1 | · | · | · | 27µM* | · | ·
Cn1nnnc1SCCCNCc1cccc(OCc2ccccc2F)c1 | i | · | · | 12% | -31% | 33%
Cc1ccc2c(=O)c3cccc(CC(=O)O)c3oc2c1C | · | · | · | 24µM* | · | ·
CC(=O)Nc1cccc(C(=O)/C=C/c2ccc(F)cc2)c1 | ? | 4 | -2 | ? | 13µM* | ?
C=C1[C@@H](O)[C@H](Cc2ccccc2)N(Cc2ccccc2Br)S1(=O)=O | 18µM* | -5 | -1 | 20µM* | 10µM* | ?
SMILES | ATXN viability | CtBP-E1A inh | Six1-Eya2 inh | ATXN2 expr inh | HepG2 tox | TGFb SMAD3 inh
N#Cc1nc(COc2ccc(-c3ccccc3)cc2)oc1NCCCN1CCOCC1 | ? | -18 | -25 | 32µM* | -43% | 7%
COCCNc1nnc(Cc2ccc(OC)c(OC)c2)c(=O)[nH]1 | i | 0 | 4 | -7% | -11% | -8%
COc1ccc(C(=O)NC(Nc2ccc(C)cc2)C(Cl)(Cl)Cl)cc1 (stereo not drawn) | i | 5 | -21 | -20% | -6% | 11µM*
Cc1ccc(C(=O)CN2C(=O)c3ccccc3S2(=O)=O)cc1 | i | 10 | 6 | 1µM* | -22% | 2%
Cn1c(NCc2ccncc2)nc2cc(-c3ccsc3)sc2c1=O | i | 0 | -10 | 1% | 1% | ?
Cc1cccc(Nc2c3c(nc4ccccc24)CCC3)c1 | i | -8 | -4 | ? | -32% | ?
CC(Sc1nnc(NC2CC2)s1)C(=O)Nc1ccc(N2CCOCC2)cc1 (stereo not drawn) | i | 0 | -1 | 11% | -4% | 1%
N#C/C(=N\Nc1ccc(S(=O)(=O)N2CCc3ccccc32)cc1)C(N)=S | i | -28 | -24 | -27%[11.3 µM] | -62% | 11µM*
O=C1CCC[C@@H]2CC(Nc3ccccc3)C[C@@H]3CCN1[C@H]23 (stereo partly drawn) | · | · | · | · | 9% | -15%
O=C(NCCc1ccccn1)c1ccc(OC(F)F)cc1 | i | -7 | 1 | ? | -16% | 15%
Cc1cccc(-c2noc(-c3ccc(N4CCN(C)CC4)c([N+](=O)[O-])c3)n2)c1 | i | · | · | 5% | 6% | 12%
O=C(c1ccccc1)c1coc2c1C(=O)c1ccccc1C2=O | i | 10 | 3 | -1% | 10µM* | ?
Cc1ccc(NC(=S)NNC(=O)c2nnn(-c3ccccc3)c2C)cc1 | i | -1 | -75* | 12% | -3% | 2%
CC(C)(C)c1ccc(S(=O)(=O)/N=C2\C=C(NS(=O)(=O)c3ccccc3)C(=O)c3ccccc32)cc1 | ? | -29 | ? | -17% | -51% | ?
Cn1c2ccccc2c2cc(C(=O)N3CCOc4ccc(C(C)(O)CCn5cccn5)cc4C3)ccc21 (stereo not drawn) | i | · | · | · | · | ·
CNC(=O)c1sc(N2N=C3/C(=C/c4ccccc4)CCCC3C2c2ccccc2)nc1C (stereo not drawn) | · | 18 | 19 | 13µM* | -37% | -4%
CC(C)(C)c1cc(NCc2ccccn2)n2ncc(-c3ccccc3)c2n1 | i | 19 | 28 | -34% | -32% | 14µM*
O=C(NCCCN1CCN(c2ccccc2)CC1)c1cc2c(s1)-c1ccccc1OC2 | ? | · | · | 0% | 14µM* | ?
CC1CCCN(S(=O)(=O)c2ccc(NC(=O)CNC3CCCC3)cc2)C1 (stereo not drawn) | i | -5 | 4 | ? | -26% | -11%
